{"source": "PubChem BioAssay AID651658", "about": "(Broad Institute, 2012)", "note": "The campaign covered roughly 340,000 compounds. About 5,100 (1.5%) were called active. The entries come from a sample that favours actives as a whole. Unmarked numbers belong to inactive results.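 Rule for the calls: active = mean Tm shift, scaled 0 neutral to 100 positive control, at about 1.3% or above, every replicate too (limit read from the data); inconclusive = no clear call, values can overlap the other calls; inactive = the rest.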"}
{"target": "Fibroblast growth factor 22 (Homo sapiens) (UniProt Q9HCT0)", "sequence (Q9HCT0 whole entry, looked up)": "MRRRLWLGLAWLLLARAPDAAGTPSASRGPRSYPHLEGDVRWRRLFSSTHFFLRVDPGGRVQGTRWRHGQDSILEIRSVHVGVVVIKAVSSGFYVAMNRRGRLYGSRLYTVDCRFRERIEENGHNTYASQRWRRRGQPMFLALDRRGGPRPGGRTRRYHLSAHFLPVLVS", "test": "FGF22 ligand-induced thermal stabilization – biophysical, thermal shift, single point, FGF22 synaptogenesis inhibitor project, primary screen (AID 651658)", "conditions": "recombinant FGF22 thermal shift, SYPRO orange fluorescence; at 9.99 µM; stronger effect = higher value; percent of sucrose octasulfate shift, DMSO zero"}
{"smiles": "COc1ccccc1/C=C/CN1CCC(CO)(Cc2ccccc2)CC1", "activity (Tm shift, normalised)": "43.2% (active)"}
{"smiles": "CCC(=O)N1[C@H](C(=O)OC)[C@@H](CO)[C@@H]2Cn3c(ccc(-c4cccc(F)c4)c3=O)[C@@H]21", "activity (Tm shift, normalised)": "0.191%"}
{"smiles": "Cc1cccc(S(=O)(=O)N2C[C@@H](O)COC[C@H]3O[C@H](CC(=O)N4CCN(C)CC4)CC[C@@H]32)c1", "activity (Tm shift, normalised)": "-0.222%"}
{"smiles": "COc1cc(OC)cc(-c2nc3ccccc3c(=O)n2NC(=O)c2cccnc2Cl)c1", "activity (Tm shift, normalised)": "0.323%"}
{"smiles": "C[C@@H]1CCCCO[C@@H](CN(C)C(=O)CCCN(C)C)[C@@H](C)CN([C@H](C)CO)C(=O)c2cc(NC(=O)CCCN(C)C)ccc2O1", "activity (Tm shift, normalised)": "-0.145%"}
{"smiles": "COc1cccc(NC(=O)N2C[C@@H](O)COC[C@@H]3O[C@@H](CC(=O)NC4CCC4)CC[C@H]32)c1", "activity (Tm shift, normalised)": "-0.083%"}
{"smiles": "C=CCn1cc(-c2cccc(C(F)(F)F)c2)cc(C#N)c1=O", "activity (Tm shift, normalised)": "42.9% (active)"}
{"smiles": "COc1cc(NC(=O)COC(=O)c2cnc(C)cn2)c(C)cc1[N+](=O)[O-]", "activity (Tm shift, normalised)": "43.3% (active)"}
{"smiles": "Cc1c(-c2ccccc2)n[nH]c1C(=O)N=Nc1c(O)[nH]c2ccccc12", "activity (Tm shift, normalised)": "0.025%"}
{"smiles": "CCCCN(C(=O)c1nn(C)c(=O)c2ccccc12)c1c(N)n(CCC)c(=O)[nH]c1=O", "activity (Tm shift, normalised)": "0.011%"}
{"smiles": "Cc1nn(-c2ccccc2)c(Cl)c1/C=C/C(=O)c1ccc(O)cc1", "activity (Tm shift, normalised)": "-0.458%"}
{"smiles": "O=C(Nc1ccccc1C(=O)Nc1ccncc1)c1ccc([N+](=O)[O-])cc1", "activity (Tm shift, normalised)": "-0.016%"}
{"smiles": "COc1ccc(-c2ccc([C@@H]3[C@@H](CO)N4C(=O)CN(Cc5ccccc5)C[C@@H]34)cc2)cc1", "activity (Tm shift, normalised)": "-0.039%"}
{"smiles": "COc1ccc2c3c([nH]c2c1)[C@H](CO)N(C(=O)c1ccccc1)CC31CCN(S(=O)(=O)c2cccs2)CC1", "activity (Tm shift, normalised)": "-0.133%"}
{"smiles": "Cc1ccc(S(=O)(=O)N(C)C)cc1NC(=O)c1n[nH]c(=O)c2ccccc12", "activity (Tm shift, normalised)": "-0.104%"}
{"smiles": "O=[N+]([O-])c1ccc(N2CCN(CC(O)COc3ccccc3)CC2)cc1", "note": "(stereo not given)", "activity (Tm shift, normalised)": "43.9% (active)"}
{"smiles": "Cc1ccc(S(=O)(=O)Nc2ccc3c(c2)C(=O)N([C@H](C)CO)C[C@@H](C)[C@H](CN(C)S(=O)(=O)c2ccc(C)cc2)OCCCC[C@@H](C)O3)cc1", "activity (Tm shift, normalised)": "31.1% (active)"}
{"smiles": "Cc1ccn2c(=O)c(NC(=O)c3cccc4ccccc34)c(C)nc2c1", "activity (Tm shift, normalised)": "-0.089%"}
{"smiles": "COc1cccc(NC(=O)Nc2ccc(F)cc2)c1", "activity (Tm shift, normalised)": "45.2% (active)"}
{"smiles": "C[C@H](CO)N1C[C@H](C)[C@@H](CN(C)C(=O)Cc2ccncc2)Oc2ncc(C3=CCCCC3)cc2C1=O", "activity (Tm shift, normalised)": "0.188%"}
{"smiles": "COc1ccc(S(=O)(=O)Nc2ccc3c(c2)C(=O)N([C@H](C)CO)C[C@H](C)[C@@H](CN(C)Cc2ccccc2)OCCCC[C@@H](C)O3)cc1", "activity (Tm shift, normalised)": "-0.202%"}
{"smiles": "O=C(Nc1ccc(F)cc1)N1C[C@@H]2[C@H](c3ccccc31)[C@H](CO)N2Cc1ccccc1", "activity (Tm shift, normalised)": "-0.206%"}
{"smiles": "NC(=O)c1ccc(NC(=O)COC(=O)c2c3c(nc4ccccc24)/C(=C\\c2ccc4c(c2)OCO4)CCC3)cc1", "activity (Tm shift, normalised)": "-0.321%"}
{"smiles": "COc1ccc(S(=O)(=O)Nc2ccc3c(c2)CC(=O)N([C@H](C)CO)C[C@H](C)[C@@H](CN(C)C(=O)NC(C)C)O3)cc1", "activity (Tm shift, normalised)": "-0.229%"}
{"smiles": "O=C(CC(c1ccccc1)c1ccccc1)NCC(O)c1ccc([N+](=O)[O-])cc1", "note": "(stereo not given)", "activity (Tm shift, normalised)": "-0.099%"}
{"smiles": "O=C(CC(=O)N/N=C\\c1ccc(F)cc1)NCCc1ccccc1", "activity (Tm shift, normalised)": "0.292%"}
{"smiles": "Cc1ccc(CS(=O)(=O)CCC(=O)NCc2ccc(F)cc2)cc1", "activity (Tm shift, normalised)": "-0.138%"}
{"smiles": "C[C@@H]1CN([C@H](C)CO)C(=O)c2cc(N(C)C)ccc2O[C@@H](C)CCCCO[C@@H]1CN(C)C(=O)CCCN(C)C", "activity (Tm shift, normalised)": "-0.859%"}
{"smiles": "CN(C)C(=O)c1cccc(-c2ccccc2[C@@H]2[C@@H](CO)N(C(=O)C3CCCCC3)[C@H]2C#N)c1", "activity (Tm shift, normalised)": "0.22%"}
{"smiles": "COc1ccc(-c2ccc3c(c2)[C@H]2[C@H](CCN2C(=O)C2CCOCC2)[C@H](CO)N3C)cc1", "activity (Tm shift, normalised)": "-0.244%"}
{"smiles": "CCOc1ccc(S(=O)(=O)NCCC(=O)N2CCCCCCC2)cc1", "activity (Tm shift, normalised)": "0.162%"}
{"smiles": "Cc1ccc(S(=O)(=O)N(C)C[C@@H]2OCCCC[C@@H](C)Oc3ccc(NS(=O)(=O)c4ccc(F)cc4)cc3C(=O)N([C@H](C)CO)C[C@H]2C)cc1", "activity (Tm shift, normalised)": "-0.311%"}
{"smiles": "CC(C)NC(=O)N1[C@H](CO)[C@H](c2ccccc2)C12CN(C(=O)Cc1ccccc1)C2", "activity (Tm shift, normalised)": "-0.087%"}
{"smiles": "COc1ccc(NC(=O)N[C@H]2CC[C@@H](CCNC(=O)c3cc(Cl)cc(Cl)c3)O[C@H]2CO)cc1", "activity (Tm shift, normalised)": "0.37%"}
{"smiles": "CCNC(=O)Nc1ccc2c(c1)C(=O)N(C)[C@@H]1CC[C@H](CC(=O)NC3CCCCC3)O[C@H]1CO2", "activity (Tm shift, normalised)": "-0.109%"}
{"smiles": "COc1ccc(NC(=O)CCNS(=O)(=O)c2ccc3c(c2)c(=O)n(C)c(=O)n3C)cc1OC", "activity (Tm shift, normalised)": "-0.132%"}
{"smiles": "CCCC(=O)Nc1ccc2c(c1)OC[C@H](C)N(Cc1ccc(F)cc1)C[C@H](C)[C@H](OC)CN(C)C2=O", "activity (Tm shift, normalised)": "-0.11%"}
{"smiles": "Cc1nc(SCc2ccc(F)cc2)c([N+](=O)[O-])[nH]1", "activity (Tm shift, normalised)": "-0.03%"}
{"smiles": "COc1ccc2c3c(n(C)c2c1)[C@@H](CO)N(C(=O)c1cnccn1)CC31CCN(C(C)=O)CC1", "activity (Tm shift, normalised)": "-0.238%"}
{"smiles": "O=S(=O)(N[C@@H]1CC[C@H](CCn2cc(-c3ccccc3F)nn2)O[C@H]1CO)c1ccc(F)cc1", "activity (Tm shift, normalised)": "0.086%"}
{"smiles": "Cc1cc(C)cc(NC(=O)CN2C(=O)c3ccccc3C2=O)c1", "activity (Tm shift, normalised)": "-0.094%"}
{"smiles": "C/C(CC(=O)Nc1cccc(F)c1)=N\\NC(=O)C(=O)NC1CCCCC1", "activity (Tm shift, normalised)": "43.7% (active)"}
{"smiles": "CCCNC(=O)C[C@H]1CC[C@@H]2[C@H](COC[C@H](O)CN2S(=O)(=O)c2ccccc2F)O1", "activity (Tm shift, normalised)": "-0.049%"}
{"smiles": "COc1ccc(CNC(=O)CCN2C(=O)c3ccccc3C2=O)cc1", "activity (Tm shift, normalised)": "-0.249%"}
{"smiles": "CCN(CC(=O)Nc1ccc(Cl)c(S(=O)(=O)N(C)C)c1)Cc1nc2ccccc2c(=O)[nH]1", "activity (Tm shift, normalised)": "0.133%"}
{"smiles": "CO[C@@H]1CN(C)C(=O)c2cc(NS(C)(=O)=O)ccc2OC[C@@H](C)N(C(=O)C2CCC2)C[C@@H]1C", "activity (Tm shift, normalised)": "-0.13%"}
{"smiles": "Cc1ccccc1OCC(O)CN1CCN(c2ccccn2)CC1", "note": "(stereo not given)", "activity (Tm shift, normalised)": "44.2% (active)"}
{"smiles": "O=C(Nc1ccccc1)c1ccccc1Br", "activity (Tm shift, normalised)": "-0.119%"}
{"smiles": "CCCC(=O)Nc1ccc2c(c1)OC[C@H](C)N(CCC)C[C@@H](C)[C@@H](OC)CN(C)C2=O", "activity (Tm shift, normalised)": "0.113%"}
{"smiles": "Cc1ccc(OCC(=O)NC(C)c2ccccc2)c([N+](=O)[O-])n1", "note": "(stereo not given)", "activity (Tm shift, normalised)": "43.5% (active)"}
